From PubChem BioAssay
Hits are enriched below; roughly 10% of the tested compounds scored in any of these assays.
VDR inhibitor = vitamin D3 receptor (human) inhibition; AID 504847; VDR-SRC2-3 peptide fluorescence polarization, 2 h; Potency, µM, without a hit: max response, negative = inhibition, hits mostly inhibitors; actives 0.93% (n = 400,000); note: potency is the fitted concentration of half-maximal effect
Target sequence (P11473 whole entry, looked up): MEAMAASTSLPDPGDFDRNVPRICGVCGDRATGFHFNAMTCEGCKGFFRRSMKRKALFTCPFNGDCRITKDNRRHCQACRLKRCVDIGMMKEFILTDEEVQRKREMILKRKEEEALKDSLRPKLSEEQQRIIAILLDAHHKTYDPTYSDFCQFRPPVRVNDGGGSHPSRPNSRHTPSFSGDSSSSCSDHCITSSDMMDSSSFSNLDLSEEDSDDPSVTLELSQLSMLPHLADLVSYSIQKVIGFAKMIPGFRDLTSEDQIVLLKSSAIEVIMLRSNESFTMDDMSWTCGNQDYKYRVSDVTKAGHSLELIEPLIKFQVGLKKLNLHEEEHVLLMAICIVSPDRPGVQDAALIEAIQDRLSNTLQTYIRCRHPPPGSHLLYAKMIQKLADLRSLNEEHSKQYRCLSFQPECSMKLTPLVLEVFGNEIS
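Reagent solutions, kept cold and dark, are dispensed first; compounds are then pinned in at 23 nl, plates briefly spun, and incubated 2 h at ambient temperature. Inhibition of VDR–SRC2-3 peptide binding is read by fluorescence polarization.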
Sfp PPTase inh = inhibitors of Bacillus subtilis Sfp phosphopantetheinyl transferase; Q9F4F7; Biochemical Sfp PPTase activity, qHTS; Potency, µM, for the others: largest response in the series, negative = inhibition, most hits filed as inhibitors; actives 3.5% (n = 310,000); AID 1490;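 note: the enzyme is Sfp with the accession as filed and its product quenches rhodamine fluorescence; potency is the fitted concentration of half-maximal effect; 0% = enzyme reaction without inhibitor and -100% = no enzyme wells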
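After 15 min at room temperature with compound, 15 nM Sfp received 5 uM rhodamine-CoA plus 12.5 uM BHQ-2-ybbR (50 mM Hepes pH 7.6, 10 mM MgCl2). Rate came from the fluorescence difference over 30 min, ex 525/em 598 nm.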
G9a block = blocks human histone lysine methyltransferase G9a; Q96KQ7; G9a H3K9 monomethylation, AlphaScreen, 2 h; Potency, µM (top dose mostly 102 µM), for inactives: at the highest dose activity, negative = inhibition, actives largely listed as inhibitors; actives 8.8% (n = 350,000); AID 504332; note: potency is the fitted concentration of half-maximal effect; nearly all actives have a fitted effect of over 75% in size
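Quantitative HTS format: methyltransferase activity on a biotin-tagged H3K9 peptide is measured by AlphaScreen, using a rabbit anti-monomethyl-H3K9 antibody with streptavidin donor and anti-IgG acceptor beads. Final levels are 20 nM enzyme, 500 nM peptide, 20 uM SAM; 2 h RT.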
PLK1 PBD inh = blocks phosphopeptide binding to human PLK1 polo-box domain. Plk1 PBD binding of FITC phosphopeptide, fluorescence polarization. Potency, µM, for inactives: max response, negative = inhibition, most hits filed as inhibitors. actives 2.8% (n = 360,000). AID 720504; note: potency is the fitted concentration of half-maximal effect; series mostly up to about 57 µM; nearly all actives have a fitted effect of over 65% in size
CCT modulator = cytosolic chaperonin activity modulation; purified chaperonin ATPase assay, HTRF ADP detection, 30 min; activity change, % (test concentration not listed), hits read low; actives 0.3% (n = 360,000); in the data active = activity change below about -30%
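Nucleotide hydrolysis assay: TRiC at 20–40 nM final (set by batch activity) with 10 uM ATP, 30 min at 37 °C, in presence of 76 uM compound. Detection by competitive ADP HTRF, 30 min ambient.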
MmCpn inh = M. maripaludis TRiC chaperonin inhibition; purified Mm-Cpn ATPase, ADP Transcreener TR-FRET; Potency, µM (doses to about 76.9 µM), inactives show at the highest dose activity, negative = inhibition, hits mostly inhibitors; actives 0.031% (n = 330,000); note: potency is the fitted concentration of half-maximal effect; nearly all actives have a fitted effect of over 80% in size
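Purified archaeal chaperonin (25 nM final) was preincubated with compound for 10 min at 37°C, then ATP (10 uM final) was added for 30 min at 37°C in Tris pH 7.4/KCl/MgCl2/DTT buffer. ADP was quantified by HTRF Transcreener TR-FRET.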
TbPYK confirm = confirmation of Trypanosoma brucei pyruvate kinase inhibitors. recombinant TbPYK, Kinase-Glo ATP luminescence. actives 67% (n = 890). Potency, µM (highest dose often 76.9 µM), inactives show at the top dose activity change, negative = inhibition, actives largely listed as inhibitors. shares compounds with PLK1 PBD inh; note: potency is the fitted concentration of half-maximal effect; nearly all actives have a fitted effect of over 70% in size
TbPYK ADP-Glo = inhibits T. brucei pyruvate kinase in orthogonal ADP-Glo assay. Potency, µM (top dose mostly 76.9 µM), for the others: top-dose activity change, negative = inhibition, hits mostly inhibitors. recombinant TbPYK, ADP-Glo luminescence, 60 min. actives 62% (n = 890). shares compounds with PLK1 PBD inh. AID 720584; note: potency is the fitted concentration of half-maximal effect; nearly all actives have a fitted effect of over 75% in size
* marks the source's active call; other numbers are inactive results; ? = inconclusive; . = not tested or not shown; [ ] = another dose, or the depositor's remark. Unless noted, calls come from the whole dose curve; as a rule, active = well fitted curve in the direction sought with a large enough effect; inconclusive = small, poorly fitted or top-dose-only effect, or another doubt; inactive = no such curve, though single readings can be large; an effect the other way counts as inactive or inconclusive. Unless noted, % is set by controls: 0 for no effect and ±100 for the full control effect.

SMILES	VDR inhibitor	Sfp PPTase inh	G9a block	PLK1 PBD inh	CCT modulator	MmCpn inh	TbPYK confirm	TbPYK ADP-Glo
Cc1ccc2oc(-c3ccc(C)c(NC(=O)/C=C/c4ccc(Cl)cc4)c3)nc2c1	12%	.	-27%[59 µM]	.	.	.	.	.
Cc1nn(CCCC(=O)NCc2ccccc2)c(=O)c2cc3sccc3n12	8%	.	-3%[59 µM]	.	.	.	.	.
C[C@@H]1CCCCO[C@H](CN(C)C(=O)C2CCCCC2)[C@@H](C)CN([C@H](C)CO)C(=O)c2cc(N(C)C)ccc2O1	.	.	.	?	-2	.	28µM*	?
Oc1ccc(N2CCN(Cc3nc4ccccc4[nH]3)CC2)cc1	3%	56µM*	11µM*	-7%	2	1%	18µM*	28µM*
O=C(NCCc1ccc(O)c(O)c1)C1COc2ccccc2O1 (stereo not given)	-2%	50µM*	2.2µM*	-9%	1	-1%	18µM*	18µM*
O=c1c(-c2cc(F)cc(F)c2)nc2cnc(N3CCNCC3)nc2n1CCc1ccccc1	-3%	?	-1%[12.7 µM]	.	.	.	.	.
CN(CC(=O)Nc1cccc(F)c1)C(=O)CCSc1ccc(F)cc1	-15%	.	?	-11%	2	1%	.	.
O=C1C=CC(=O)N1c1ccc(Nc2ccccc2)cc1	?	.	.	24µM*	1	.	?	?
Cc1ccc(-c2nc3ccccc3n2C)o1	-19%	35µM*	13µM*	-11%	0	1%	?	-7%
O=C(NCCCO)c1ccc2nc(-c3ccco3)c(-c3ccco3)nc2c1	79µM*	10µM*	7.1µM*	30µM*	0	-8%	22µM*	35µM*
C1=CC2c3ccccc3NC(c3ccncc3)C2C1 (stereo not given)	?	32µM*	1.6µM*	?	0	-1%	18µM*	16µM*
Cc1ccc(C(=O)NCC(=O)OCN2C(=O)c3ccccc3C2=O)cc1C	-8%	.	4%[12.7 µM]	5%	1	-3%	.	.
COC(=O)/C=c1\sc2ncnn2c1=O	-14%	10µM*	3.2µM*	?	4	1%	28µM*	28µM*
CC(=O)OCC(NC(=O)C(C)NC(=O)OC(C)(C)C)C1OC(n2ccc(=O)[nH]c2=O)C(OC(C)=O)C1OC(C)=O (stereo not given)	-10%	-16%	.	.	.	.	.	.
CN(C(=O)CSc1nc2ccc(NC(=O)c3ccc(F)cc3)cc2s1)c1ccccc1	3%	.	12%[59 µM]	.	.	.	.	.
NC(=O)COC(=O)c1cccc(S(=O)(=O)N2CCN(c3ccccc3)CC2)c1	-9%	10%	-31%	-17%	-15	3%	.	.
Cc1ccc(NC(=O)CCS(=O)(=O)c2ccc3c(c2)oc(=O)n3C)c(Br)c1	5%	.	?	.	.	.	.	.
Cc1ccc(/C=C/C(=O)NCC2COc3ccccc3O2)o1 (stereo not given)	?	6.3µM*	?	?	-1	1%	25µM*	22µM*
CCCCOc1ccc(/C=C/C(=O)OCC(=O)NC(=O)NCC(C)C)cc1OCC	-7%	-7%	48%[59 µM]	-11%	-2	-9%	4%	-2%
COc1cc(NC(=O)c2cccc3c2C(=O)N(C2CCCCC2)C3)cc(OC)c1	-6%	.	-1%[59 µM]	.	.	.	.	.
O=C(O)Cc1ccc2sc(-c3ccccc3)nc2c1	-6%	13%	10%[59 µM]	0%	-3	-12%	32µM*	7%
